According to PubChem BioAssay AID547 (Emory University Molecular Libraries Screening Center, 2006):
About 10 (0.8%) of roughly 1,300 compounds were called active. The sample holds actives, similar compounds and a random draw of the others, so the mix is not that of the screen. A number with no mark means an inactive call. No rule for the calls is given here.

Biological target: Chaperone protein DnaK (Escherichia coli (strain K12)) (UniProt P0A6Y8)
Experiment: E. coli DnaK chaperone inhibitors, primary screen, luminescence, E. coli K12 (AID 547);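 also: tested at 10 µM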
Conditions: DnaK chaperone assay, luminescence read-out; active compounds read low

Structure (SMILES)	luminescence
CCN(CCCl)Cc1ccccc1Br	2.7e+06 cps
CCCN(CCC)CCc1ccc(O)c(O)c1	2.6e+06 cps
Oc1ccc2c3c1O[C@H]1c4[nH]c5ccccc5c4C[C@@]4(O)C(C2)N(CC2CC2)CCC314 (stereo not given in full)	2.5e+06 cps
N[C@@H](CCl)C(=O)O	2.4e+06 cps
NC(Cc1cc(O)c(O)cc1O)C(=O)O (stereo not given)	1.2e+06 cps (active)
CN(N=O)c1cc(O)ccc1O	2.3e+06 cps
NC(Cc1ccc(N(CCCl)CCCl)cc1)C(=O)O (stereo not given)	2.5e+06 cps
C[N+](C)(C)CC(=O)O	2.7e+06 cps
C[C@]12CC[C@H]3[C@@H](CCC4C[C@H](O)CC[C@@]43C)[C@@H]1CC[C@@H]2O (stereo not given in full)	2.6e+06 cps
CN(N=O)c1ccc(O)c(O)c1	951000 cps (active)
